Hit rate of the full screen: of about 48,000 compounds, about 13,000 (27%) showed an effect of 50% or more. The list shows a part of the results.
Each molecule was assayed on Wolbachia pipientis (assay: Anti-Wolbachia Cell-Based Screen). Details: 5 µM.
Format: functional
Set-up: scale not given: in the data most compounds retested in dose-response had high values

Going from `Cc1nn2c(N3CCS(=O)(=O)CC3)cc(-c3ccccc3)nc2c1C` to `CN1CCN(C(=O)c2cc(NC(=O)c3ccccc3)n(C)n2)CC1`, the “Percent Effect” value rises from -7.306% to 103.5%.

First: COC(=O)CSCc1noc(-c2ccc(Cl)cc2)n1
Second: C[C@@H](NC(=O)c1cccn1C)c1c(-c2ccc(Cl)cc2)noc1C(=O)O
The “Percent Effect” value of the first is higher: 23.78% for the first, 1.666% for the second.

Compared with `Cc1nn(CCC#N)c(C)c1[C@@H]1C=C[C@@H](NCc2ccc(F)cc2)C1`, `CC(=O)Nc1ccc(CNC(=O)CNCc2sc(C)nc2C)cc1` is lower in “Percent Effect” value: -3.605% for the first, -27.38% for the second.

Going from `CC(C)CCC(C)NC(=O)c1ccc(OCC(N)=O)cc1` (stereo unspecified) to `CNC(=O)C(C)NC(=O)c1ccc(Oc2cccnc2)cc1` (stereo unspecified), the “Percent Effect” value falls from -5.752% to -6.707%.

First: NC(=O)c1ccc(S(=O)(=O)NC2CCN(Cc3ccccc3)C2=O)cc1 (stereo unspecified)
Second: CN1CCC(Oc2ccc(NC(=O)c3ccccc3)cc2)CC1
The “Percent Effect” value of the first is lower: -1.969% for the first, 6.259% for the second.

First: Cn1nc(C(=O)NC2CCCCC2)cc1NC(=O)C1CC1
Second: Cn1nc(C(=O)N2CCCCCC2)cc1NC(=O)c1ccccc1
The “Percent Effect” value of the first is lower: 0.3949% for the first, 99.88% for the second.

Going from `CCN1CCN(C(=O)c2cc(NC(=O)c3ccccc3)n(C)n2)CC1` to `CC1CCN(C(=O)c2cc(NC(=O)c3ccccc3)n(C)n2)CC1`, the “Percent Effect” value falls from 93.08% to 70.66%.

Going from `Cn1nc(C(=O)N2CCSCC2)cc1NC(=O)c1ccco1` to `Cn1nc(C(=O)N2CCSCC2)cc1NC(=O)c1ccccc1`, the “Percent Effect” value falls from 98.85% to 96.7%.

Compared with `CCN1CCN(C(=O)c2cc(C(=O)OC)nn2-c2ccccc2)CC1`, `COC(=O)c1cc(C(=O)N2CCCCCC2)n(-c2ccccc2)n1` is higher in “Percent Effect” value: -11.35% for the first, -9.69% for the second.

Compared with `Cc1nc(N2CCOCC2)nc(C)c1NC(=O)c1ccco1`, `Cc1nc(N2CCCC2)nc(C)c1NC(=O)c1ccco1` is higher in “Percent Effect” value: 3.58% for the first, 8.53% for the second.

First: CCCn1ccc(C(=O)N2CCC(C)CC2)n1
Second: CC1CCN(C(=O)c2cn(-c3ccc(C(F)(F)F)cn3)nn2)CC1
The “Percent Effect” value of the first is lower: -7.324% for the first, -7.014% for the second.

First: CCn1nc(C)cc1C(=O)N1CCCN(CCCc2ccccc2)CC1
Second: CCCN(C(=O)c1ocnc1C)C1CCCN(Cc2ccccc2)C1 (stereo unspecified)
The “Percent Effect” value of the first is higher: 0.5946% for the first, -1.253% for the second.

Going from `C/C=C(/C)C(=O)NS(=O)(=O)c1ccc(C(F)(F)F)cn1` to `CCN(CC)c1ccc(NS(=O)(=O)c2cccnc2)cn1`, the “Percent Effect” value falls from 4.736% to 2.803%.

First: O=C1CC(NCc2ccc(OC(F)F)cc2)CN1Cc1cccc(F)c1 (stereo unspecified)
Second: O=C(O)C1(Cc2ccc(F)cc2)CCCN(Cc2ccncc2)C1 (stereo unspecified)
The “Percent Effect” value of the first is higher: 2.286% for the first, -12.28% for the second.

First: Cc1cccc(C(=O)N2CCSCC2)c1NC(=O)c1cccnc1
Second: Cc1cccc(C(=O)N2CCN(C)CC2)c1NC(=O)c1ccncc1
The “Percent Effect” value of the first is lower: -13.65% for the first, -3.532% for the second.

Going from `O=C(c1ccn(-c2ccccc2Cl)n1)N1CCSCC1` to `CN(C(=O)c1ccccc1Cl)C1CCN(c2ccccn2)CC1`, the “Percent Effect” value rises from -7.672% to 11.04%.

Going from `Cc1cc2ccccc2n1CCC(=O)N1CCN(C)CC1C(N)=O` (stereo unspecified) to `Cc1cc2ccccc2n1CCC(=O)N1CCC[C@H]1C(N)=O`, the “Percent Effect” value falls from 104.9% to -2.793%.

First: Cc1cc2ccccc2n1CCC(=O)N1CCCC1Cn1cccn1 (stereo unspecified)
Second: Cc1c[nH]nc1C1CCCCN1C(=O)CCn1nccc1C (stereo unspecified)
The “Percent Effect” value of the first is lower: -4.808% for the first, 91.05% for the second.

First: CSCCC(=O)N1CCCC(c2nccn2Cc2ccncc2)C1 (stereo unspecified)
Second: NC(=O)C1(CCCc2ccccn2)CCCN(Cc2ccncc2)C1 (stereo unspecified)
The “Percent Effect” value of the first is lower: -15.94% for the first, 119.7% for the second.

Compared with `CS(=O)(=O)NCC(=O)N1CCCC1c1noc(C2CC2)n1` (stereo unspecified), `Cc1c[nH]nc1C1CCCCN1C(=O)CNS(C)(=O)=O` (stereo unspecified) is higher in “Percent Effect” value: -4.288% for the first, 91.22% for the second.

Compared with `Cc1c[nH]nc1C1CCCCN1C(=O)CC1(O)CCCCC1` (stereo unspecified), `Cc1c[nH]nc1C1CCCCN1C(=O)Cn1cc(Cl)cn1` (stereo unspecified) is lower in “Percent Effect” value: 121.5% for the first, -1.424% for the second.

Going from `Cn1cc(C2CCCN2C(=O)COC2CCCCC2)cn1` (stereo unspecified) to `Cc1cccc(C2CCCCN2C(=O)CCCS(C)(=O)=O)c1C` (stereo unspecified), the “Percent Effect” value falls from -3.38% to -5.265%.

Compared with `Cc1n[nH]cc1CNC(=O)[C@H]1CCCCN1C(=O)OC(C)(C)C`, `CCn1nc(C)c(CCNC(=O)C2CCCN(C(=O)N(C)C)C2)c1C` (stereo unspecified) is higher in “Percent Effect” value: -12.93% for the first, -3.526% for the second.

Going from `Cc1ccnn1CCC(=O)N1C[C@H]2CC[C@@H]1CN(CC(=O)N(C)C)C2` to `Cn1ccnc1CN1CCN(CC2CC2)[C@@H]2CS(=O)(=O)C[C@@H]21`, the “Percent Effect” value rises from -3.709% to 106.1%.

First: CC(CCCC(C)(C)O)Nc1ccc(-c2nccn2C)nn1 (stereo unspecified)
Second: Cn1nc(CC(C)(C)C)cc1NC(=O)c1ccc2[nH]nnc2c1
The “Percent Effect” value of the first is higher: 6.201% for the first, -11.38% for the second.

Going from `COc1cc(N2CCC(c3nccn3Cc3ccccc3)CC2)ncn1` to `COc1ccccc1C(=O)N(C)C1CCN(c2ccccn2)CC1`, the “Percent Effect” value rises from -9.757% to 177.1%.

Compared with `CN(C)C(=O)c1ccc2c(c1)N(C)C(CC(=O)NCCC(C)(C)C)CO2` (stereo unspecified), `CCOc1cc(C(=O)N(C)C)ccc1NC(=O)C(C)c1ccsc1` (stereo unspecified) is lower in “Percent Effect” value: 1.305% for the first, -4.912% for the second.

First: CC(C)=CCN1CCN(Cc2ncc[nH]2)[C@H]2CS(=O)(=O)C[C@H]21
Second: CC(C)=CCN1CCN(Cc2nccn2C)[C@H]2CS(=O)(=O)C[C@H]21
The “Percent Effect” value of the first is lower: -11% for the first, 99.3% for the second.

Compared with `O=S1(=O)C[C@@H]2[C@H](C1)N(Cc1ncc[nH]1)CCN2CC1CC1`, `O=S1(=O)C[C@@H]2[C@H](C1)N(Cc1cc(Cl)cc(Cl)c1)CCN2CC1CC1` is higher in “Percent Effect” value: -14.64% for the first, 5.878% for the second.

First: CC(C)=CCN1CCN(Cc2nc3ccccc3[nH]2)[C@H]2CS(=O)(=O)C[C@H]21
Second: CN1C[C@@H](F)[C@@H](OCc2nc3ccccc3[nH]2)C1
The “Percent Effect” value of the first is lower: -9.753% for the first, -2.12% for the second.

Going from `CN1CCN(c2cnn(Cc3ccc(S(C)(=O)=O)cc3)c(=O)c2)CC1` to `CN(C1CCN(c2ccccn2)CC1)S(=O)(=O)c1ccc(F)cc1`, the “Percent Effect” value rises from 4.016% to 18.41%.

Compared with `Cc1ccc(N2CCCC(N3CCN(CC(F)F)CC3)C2=O)cc1` (stereo unspecified), `Cc1nccn1-c1ccc(CNS(=O)(=O)N2CCCCC2C)cn1` (stereo unspecified) is higher in “Percent Effect” value: -21.44% for the first, 6.496% for the second.

First: CN(C(=O)CNc1ccc(C#N)cc1)C1CCN(c2ccccn2)CC1
Second: Cc1ccccc1CC(=O)N(C)C1CCN(c2ccccn2)CC1
The “Percent Effect” value of the first is higher: 6.622% for the first, -4.877% for the second.

Going from `CN(C(=O)c1cccc2[nH]ncc12)C1CCN(c2ccccn2)CC1` to `Cc1cccc(C(=O)N(C)C2CCN(c3ccccn3)CC2)c1C`, the “Percent Effect” value rises from -1.361% to 141.7%.

First: CCOc1ncccc1C(=O)N(C)C1CCN(c2ccccn2)CC1
Second: O=C(O)C(F)(F)F.c1ccc(OCc2noc3c2CN(c2ncccn2)CC3)nc1
The “Percent Effect” value of the first is higher: 144.5% for the first, 2.544% for the second.

Going from `O=C(Cn1cnnn1)NCC1(O)CCCc2ccccc21` (stereo unspecified) to `CCOC(=O)CC(C)NC(=O)c1cn(Cc2ccccc2F)nn1` (stereo unspecified), the “Percent Effect” value falls from -5.769% to -6.246%.

Compared with `CN(C(=O)COc1ccc(F)cc1)[C@@H]1CS(=O)(=O)C[C@H]1O`, `CO[C@@H]1CC[C@@H](N(C)C(=O)COc2ccc(F)cc2)[C@H]1O` is lower in “Percent Effect” value: 1.163% for the first, -1.969% for the second.

Compared with `CN(C(=O)COc1ccc(F)cc1)[C@@H]1CC[C@@H](n2ccnc2)[C@@H]1O`, `O=C(O)C1(Cc2ccc(F)cc2F)CCCN(Cc2ccncc2)C1` (stereo unspecified) is lower in “Percent Effect” value: 128.1% for the first, 1.95% for the second.

First: CC(C)Cc1cc(NC(=O)c2ccc3[nH]nnc3c2)n(C)n1
Second: CCC(C)N(CC)C(=O)c1ccc2[nH]nnc2c1 (stereo unspecified)
The “Percent Effect” value of the first is lower: -17.03% for the first, 122.8% for the second.

Going from `CN(C)c1cccc(CNC(=O)Nc2ccc3[nH]nnc3c2)n1` to `CCC(C)N(Cc1ccsc1)C(=O)c1ccc2[nH]nnc2c1` (stereo unspecified), the “Percent Effect” value rises from 0.1018% to 109%.

First: CCC(C)N(Cc1ccsc1)C(=O)c1ccc(CO)cc1 (stereo unspecified)
Second: CCC(CO)N(Cc1ccc(C(=O)O)cc1)Cc1ccsc1 (stereo unspecified)
The “Percent Effect” value of the first is higher: 113.9% for the first, 4.353% for the second.

First: CC(=O)N(Cc1ccsc1)c1ccccc1
Second: CN(Cc1cccs1)C(=O)CN(C)C1CCc2ccccc21 (stereo unspecified)
The “Percent Effect” value of the first is lower: -9.96% for the first, 8.524% for the second.

First: COC(=O)CN(Cc1ccccc1C)C(=O)C1CCC1
Second: CCOC(=O)C1(Cc2cccc(OC)c2)CCCN(Cc2ncc[nH]2)C1 (stereo unspecified)
The “Percent Effect” value of the first is lower: 9.342% for the first, 25.22% for the second.

First: Cn1nc(COc2cncnc2)c2c1CCN(Cc1ccccn1)C2.O=C(O)C(F)(F)F
Second: Cn1nc(COc2cncnc2)c2c1CCN(Cc1ccco1)C2.O=C(O)C(F)(F)F
The “Percent Effect” value of the first is higher: 8.456% for the first, 2.599% for the second.

Compared with `Cc1cnc(N2CCc3c(c(COc4cncnc4)nn3C)C2)nc1`, `Cn1nc(COc2cccnc2)c2c1CCN(c1ncccn1)C2` is lower in “Percent Effect” value: 94.36% for the first, 87.22% for the second.

First: Cn1nc(Cn2ccnc2)c2c1CN(c1ncccn1)C2.O=C(O)C(F)(F)F
Second: Cc1cnc(N2CCc3onc(COc4cccnc4)c3C2)nc1
The “Percent Effect” value of the first is lower: -4.507% for the first, 88.9% for the second.

Compared with `c1cncc(OCc2noc3c2CN(Cc2ccoc2)CC3)c1`, `Cn1cc(CN2CCCC(CCCc3ccccn3)(C(N)=O)C2)cn1` (stereo unspecified) is higher in “Percent Effect” value: 7.434% for the first, 84.15% for the second.

Compared with `NC(=O)C1(CCCc2ccccn2)CCCN(Cc2ncc[nH]2)C1` (stereo unspecified), `CCOC(=O)C1(Cc2cccc(Cl)c2)CCCN(Cc2ncc[nH]2)C1` (stereo unspecified) is lower in “Percent Effect” value: 141.6% for the first, -2.445% for the second.

First: Cn1cc(CN2CCC3(CCCN(Cc4ccccn4)C3)CC2)cn1
Second: CCS(=O)(=O)NCC(=O)N1CC2(CCCC2)c2c(F)cccc21
The “Percent Effect” value of the first is higher: -1.039% for the first, -9.992% for the second.

Compared with `O=C(O)CCc1cc2n(n1)CCCN(C(=O)c1ccc(Cl)s1)C2`, `CC(=O)N[C@H]1C[C@@H](c2nc(-c3ccc4c(c3)OCO4)no2)N(C)C1` is higher in “Percent Effect” value: -14.6% for the first, -4.728% for the second.

In the case of `CCN1CCC(NN2CCN(C)CC2)CC1`, the “Percent Effect” value was 4.072%.

Reference: ChEMBL document CHEMBL3988442, “University of Dundee, Small-Polar-MMV Screening Library” (2021)
